PubChem BioAssay AID1835 (Johns Hopkins Ion Channel Center, 2009)
In all, about 2,400 compounds went through this assay and about 750 (31%) were called active. This is one part of the list. Values without a mark were called inactive.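 Rule for the calls: active = median signal gain over dofetilide-blocked control wells reaching their mean plus 3 SD, so readout 1 at least 0; inactive = the rest.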

The molecules below were run against Voltage-gated inwardly rectifying potassium channel KCNH2 (Homo sapiens) (UniProt Q12809) (assay: hERG protection against dofetilide inhibition, confirmation, cell-based, thallium flux, duplicate retest, dofetilide IC70 (AID 1835)). Conditions: hERG cell line, FluxOR thallium flux, dofetilide-blocked; at 10 µM; stronger effect = higher value.
Voltage-gated inwardly rectifying potassium channel KCNH2 (Homo sapiens), sequence (Q12809 whole entry, looked up): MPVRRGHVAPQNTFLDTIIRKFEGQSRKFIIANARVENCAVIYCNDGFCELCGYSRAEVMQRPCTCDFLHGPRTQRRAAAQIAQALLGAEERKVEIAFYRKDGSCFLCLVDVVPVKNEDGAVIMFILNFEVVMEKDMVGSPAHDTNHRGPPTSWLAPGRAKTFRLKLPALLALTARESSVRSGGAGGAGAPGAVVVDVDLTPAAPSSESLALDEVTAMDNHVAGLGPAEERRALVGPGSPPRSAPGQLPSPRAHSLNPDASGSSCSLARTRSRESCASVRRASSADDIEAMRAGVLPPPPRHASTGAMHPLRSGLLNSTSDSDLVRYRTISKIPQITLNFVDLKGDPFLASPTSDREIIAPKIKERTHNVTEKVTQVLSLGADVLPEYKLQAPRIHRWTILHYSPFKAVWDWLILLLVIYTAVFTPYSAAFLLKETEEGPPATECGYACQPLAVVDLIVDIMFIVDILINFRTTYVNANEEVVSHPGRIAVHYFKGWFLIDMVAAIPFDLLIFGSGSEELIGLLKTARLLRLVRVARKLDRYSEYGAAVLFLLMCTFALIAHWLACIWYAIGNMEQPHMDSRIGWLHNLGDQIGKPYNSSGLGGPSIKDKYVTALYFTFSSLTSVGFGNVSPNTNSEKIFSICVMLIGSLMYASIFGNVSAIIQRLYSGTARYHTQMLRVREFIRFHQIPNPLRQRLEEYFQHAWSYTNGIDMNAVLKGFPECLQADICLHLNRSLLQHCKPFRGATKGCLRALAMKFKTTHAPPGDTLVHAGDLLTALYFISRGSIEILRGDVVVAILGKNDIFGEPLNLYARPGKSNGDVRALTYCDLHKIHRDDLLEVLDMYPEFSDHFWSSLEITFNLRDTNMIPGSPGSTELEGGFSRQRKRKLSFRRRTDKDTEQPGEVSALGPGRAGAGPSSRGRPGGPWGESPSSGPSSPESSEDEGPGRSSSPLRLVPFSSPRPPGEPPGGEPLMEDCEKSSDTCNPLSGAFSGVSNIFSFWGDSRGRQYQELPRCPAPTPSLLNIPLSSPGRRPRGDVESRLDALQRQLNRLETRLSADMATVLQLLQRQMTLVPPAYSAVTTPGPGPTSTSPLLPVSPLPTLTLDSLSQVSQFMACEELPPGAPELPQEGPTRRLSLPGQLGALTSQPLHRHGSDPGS

Row | SMILES | activity increase over dofetilide control, less the hit threshold
1 | COc1ccc(Cl)cc1C(=O)Nc1cccnc1Cl | -8%
2 | CC(NC(=O)c1ccncc1)C(C)(C)C (stereo not given) | -4%
3 | O=C(NC(=S)Nc1ccc(N2CCCCC2)cc1)c1cccs1 | -2%
4 | CCCOc1ccc(C(=O)NNC(=S)NC(=O)c2ccco2)cc1 | -41%
5 | CCC(=O)N1c2ccc(C)cc2C2=NNC(=S)NC21O (stereo not given) | -6%
6 | O=C(COc1ccc(Br)cc1Br)NC(=S)N1CCCc2ccccc21 | 6% (active)
7 | O=C(/C=C/Nc1ccc(F)c(F)c1)c1cccs1 | -18%
8 | Cc1nnc(N2C(=O)C(=O)/C(=C(\O)c3ccc4c(c3)CC(C)O4)C2c2ccccc2)s1 (stereo not given) | -7%
9 | Cc1cc2c(cc(C(=O)OC(C(=O)NCc3ccco3)C(C)C)n2C)o1 (stereo not given) | 2% (active)
10 | CC(C)(C)c1ccc(Cn2nc(CC(=O)O)c3ccccc3c2=O)cc1 | -9%
11 | Cn1nnnc1SCC(=O)NC1CCCc2ccccc21 (stereo not given) | -21%
12 | Cc1ccc2c(c1)N(CCC(=O)NCc1cccnc1)C(=O)CO2 | -17%
13 | C/C(=N\Nc1nc2ccccc2s1)c1cccs1 | -8%
14 | CCCC(=O)n1nc(-c2ccccc2)nc1N | -17%
15 | CCOc1ccc2[nH]c(=O)c(CN(Cc3ccc(C)cc3)C(=O)N3CCCC3)cc2c1 | -8%
16 | CN1CCN(c2nnc(-c3cccs3)c3ccccc23)CC1 | -13%
17 | NS(=O)(=O)c1ccc(NC(=S)NCc2cccs2)cc1 | -9%
18 | O=C1NC(=S)SC1=C1CCCCCC1 | 53% (active)
19 | O=C(CN1CCN(Cc2ccccc2)CC1)NCc1ccccc1Cl | -1%
20 | CCN(CC)CCOC(=O)C(c1ccccc1)c1ccccc1 | -6%
21 | O=C(CN1C(=O)COc2ccccc21)NNC(=O)Nc1ccccc1F | -22%
22 | COc1ccc(N2CCN(C(=S)Nc3cccc(OC)c3)CC2)cc1 | -11%
23 | COc1ccc(Cc2c(O)nc(SCC(C)C)[nH]c2=O)cc1 | -18%
24 | COc1ccc(OCC(=O)Nc2c3c(nn2-c2ccc(OC)cc2)CS(=O)(=O)C3)cc1 | -18%
25 | Cc1nc2ccccc2n1-c1ccccc1 | 3% (active)

Row | SMILES | activity increase over dofetilide control, less the hit threshold
26 | CC(C)N(Cc1ccccc1)C(=S)NC(=O)C1(C)CC1(Cl)Cl (stereo not given) | 35% (active)
27 | Cc1ccc(C(=O)NC(=S)N(C)C2CCCCC2)cc1 | 27% (active)
28 | COc1cccc(C=NCCCN=Cc2cccc(OC)c2O)c1O | 9% (active)
29 | CSc1nc(=S)cc(C)[nH]1 | 5% (active)
30 | CCc1ccccc1N(CC(=O)NC(C)c1ccccc1)S(C)(=O)=O (stereo not given) | -15%
31 | S=C(NCCc1ccccc1)N/N=C/c1c(Cl)cccc1Cl | -12%
32 | O=C(O)/C=C/c1cn(-c2ccccc2)nc1-c1ccc(-c2ccc([N+](=O)[O-])cc2)o1 | 27% (active)
33 | Cc1ccccc1NC(=O)C(=O)NNC(=O)COc1ccc2ccccc2c1 | 48% (active)
34 | Nc1ccc2nc(-c3cccs3)[nH]c2c1 | -10%
35 | CCOC(=O)c1sc(NC(=S)NC(=O)c2ccc(OC)cc2)nc1C | -2%
36 | O=C(NC(=S)Nc1nc2ccccc2s1)c1cccs1 | 52% (active)
37 | COc1ccc(-n2c(=S)[nH]c3ccccc3c2=S)cc1 | -12%
38 | Cc1ccc(C(C)C)cc1OCCn1cncn1 | -24%
39 | CN(Cc1cccc(C(F)(F)F)c1)Cc1nc(-c2cnccn2)no1 | -8%
40 | Cn1c(=O)[nH]c(=O)c2c1nc(CN1CCN(c3ccccc3F)CC1)n2CCCc1ccccc1 | -7%
41 | O=C(Nc1cccn(Cc2c(Cl)cccc2Cl)c1=O)c1ccccc1Cl | -21%
42 | O=C(Nc1cccnc1)c1cc(-c2cccs2)on1 | -16%
43 | O=C(NC(=S)N1CCN(Cc2ccc3c(c2)OCO3)CC1)c1ccc(Cl)cc1 | 21% (active)
44 | Nc1cc(=O)[nH]c(SCC(=O)N2CCCCC2)n1 | -10%
45 | COc1cc(C(=O)NCc2ccc(-c3nc4ccccc4o3)cc2)cc(OC)c1OC | -12%
46 | Cc1nc(-c2ccccc2)cn(O)c1=O | 16% (active)
47 | Nc1ccc(NC(=O)Nc2ccc(N)cc2)cc1 | -3%
48 | Cc1nc(NCc2cccnc2)c2c3c(sc2n1)CC(C)CC3 (stereo not given) | 55% (active)
49 | CC(C)=CC(=O)OCC(=O)Nc1ccc(SC(F)F)cc1 | -16%
50 | O=[N+]([O-])c1ccc(S(=O)(=O)Nc2ccc(S(=O)(=O)N3CCCC3)cc2)cc1 | -23%
